What follows are compounds tested on HL-1 (assay: protection of cardiomyocytes from stress damage, SAR follow-up, cell-based, panel, H9c2 and HL-1, ATP luminescence, set 2 (AID 651871;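 further: cells exposed to stressor for 2 h before ATP readout; reference of the scale not given here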)). Details: H9c2/HL-1 cardiomyocytes, 2-deoxyglucose stress, with 2-deoxyglucose, run 13, at 79 µM (top of the series).

Question: `CCOC(=O)c1cccc(NC(=O)CNC(=O)c2cc(-c3cc(OC)c(OC)c(OC)c3)nc3ccccc23)c1` was tested. Which activity (protection/inhibition) did it give?
Answer: 66.6%

Question: How did the activity (protection/inhibition) turn out when `COc1ccc2c(c1OC)C(=O)N1c3ccccc3C(=O)N(Cc3cccc(Cl)c3Cl)C21` (stereo not drawn) was run?
Answer: -9.86%

Question: `COc1ccc2nc(-c3cc(OC)c(OC)c(OC)c3)cc(C(=O)NCC(=O)Nc3ccc(C(C)=O)cc3)c2c1` was tested. Which activity (protection/inhibition) did it give?
Answer: 55.5%
